Experiment: small-molecule microarray binders of probe aNog, primary screen, biochemical, biotinylated probe, 635/667 nm fluorescence (AID 1115);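 note: probe is biotinylated aNog protein used at 0.15 µg/mL for 1 h at 4 C; z-score combines 667 nm fluorescence of each spot with its signal to noise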
Conditions: higher = more signal

Q: With `CCN1C(=O)[C@H]2[C@H]3[C@H](O)[C@H](O)CC(=NOC[C@@H](C)[C@H](OCc4ccccc4)C(C)C)[C@@H]3CC[C@H]2C1=O` as the molecule, how does the composite z-score read?
A: Its composite z-score is 0.124.

Q: With `CCOC(=O)NN=C1C[C@@H](O)[C@@H](O)[C@@H]2[C@@H]3C(=O)N(C4CCCCC4)C(=O)[C@@H]3CC[C@@H]12` as the molecule, how does the composite z-score read?
A: The composite z-score was -0.158.

Q: For `CCc1cc2c(nc1CC)CCN(CCC(C)=NOC[C@@H](O)[C@H]1O[C@@H]3OC(C)(C)O[C@@H]3[C@H]1O)C2`, which composite z-score is on record?
A: The composite z-score was -0.238.

Q: For `CC(C)NC(=O)[C@@H]1c2ccccc2C(=O)N(CC23CC4CC(CC(C4)C2)C3)[C@H]1c1ccc(CO)cc1`, which composite z-score is on record?
A: Its composite z-score is -0.338.

Q: With `CN1C(=O)C2C=CC(C(O)C(c3ccccc3)c3ccccc3)N(NC(=O)OC(C)(C)C)C2C1=O` (stereo not given) as the molecule, how does the composite z-score read?
A: The composite z-score was 2.09.

Q: Which composite z-score does the source give for `CC(C)(C)OC(=O)CC[C@]1(C(N)=O)COC(c2ccc(OCCCO)cc2)=N1` here?
A: Its composite z-score is 1.7.

Q: For `C/C=C\[C@@H](NCc1ccccc1Br)[C@@H](O)Cc1ccccc1`, which composite z-score is on record?
A: The composite z-score was -0.18.

Q: With `CCOC(=O)C1=CC[C@H]2C(=O)N(CC)C(=O)[C@@H]12` as the molecule, how does the composite z-score read?
A: Its composite z-score is -0.0184.

Q: With `COC(=O)C1(C)C=C2C(=C(c3ccccc3)C(=O)C2C)CN1` (stereo not given) as the molecule, how does the composite z-score read?
A: The composite z-score was 1.74.

Q: With `CO[C@@H]1COC(=O)CC=C[C@@H](C)[C@@H]2C=C[C@H](O)[C@@H](COC(=O)CCC[C@H]1C)O2` as the molecule, how does the composite z-score read?
A: Its composite z-score is -0.0755.

Q: For `CCOC(=O)[C@H](Cc1ccccc1)NC(=O)CCC1CC(OC(=O)NCc2ccc3c(c2)OCO3)CC2(CCCC(COC(=O)NCC(c3ccccc3)c3ccccc3)O2)O1` (stereo not given in full), which composite z-score is on record?
A: Its composite z-score is -0.233.

Q: Which composite z-score does the source give for `CN1C(=O)C2C(C1=O)C1C=C(CCCO)C2C(c2ccc(CN3CCCC3)cc2)N1C` (stereo not given) here?
A: The composite z-score was 0.171.

Q: For `[N-]=[N+]=NCc1ccccc1[C@@H]1OC(c2ccc(OCCCO)cc2)=N[C@]1(Cc1ccccc1)C(=O)N1CCOCC1`, which composite z-score is on record?
A: The composite z-score was 1.9.

Q: With `CO[C@@H]1COC(=O)CCC[C@@H](C)[C@H](OC)COC(=O)CCC[C@H]1C` as the molecule, how does the composite z-score read?
A: The composite z-score was -0.303.

Q: With `C=COC[C@H]1CN2[C@@H](CC[C@@H](C)[C@@H]2c2ccc(Br)cc2)C(=O)O1` as the molecule, how does the composite z-score read?
A: Its composite z-score is -0.0286.

Q: For `CC(C)=CCCC(C)=CCON=C1[C@H]2CCn3c(=O)n(Cc4cc5c(cc4Cl)OCO5)c(=O)n3[C@H]2[C@H](O)[C@@H]2O[C@H]12`, which composite z-score is on record?
A: The composite z-score was -0.181.

Q: With `C=CCOC(=O)[C@H]1[C@@H]2C(=O)O[C@@H](c3ccccc3)[C@@H](c3ccccc3)N2[C@@H](c2ccc(OCCOC(=O)[C@H]3C[C@H]4C(=O)N5CCC[C@H]5C(=O)N4[C@H]3c3cccc(OCCO)c3)cc2)[C@]12C(=O)Nc1ccc(I)cc12` as the molecule, how does the composite z-score read?
A: Its composite z-score is 2.7.

Q: With `COc1ccc(-c2ccc3c(n2)CCCN3CC(O)CN2CCCc3nc(C)c(C)cc32)cc1` (stereo not given) as the molecule, how does the composite z-score read?
A: Its composite z-score is 0.667.

Q: For `COC(=O)[C@@]1(Cc2ccccc2)[C@H]2c3cc(C(=O)N4CCCC4)n(Cc4ccccn4)c3C[C@H]2CN1C(=O)c1ccccc1`, which composite z-score is on record?
A: The composite z-score was 2.25.

Q: Which composite z-score does the source give for `CC(C)NC(=O)[C@@]1(C)c2ccccc2C(=O)N(Cc2cc(F)cc(C(F)(F)F)c2)[C@H]1c1ccc(CO)cc1` here?
A: Its composite z-score is -0.347.

Q: With `CO[C@H]1COC(=O)[C@H](C)COC(=O)CC=C[C@@H](C)[C@H](OC)COC(=O)CC=C[C@@H]1C` as the molecule, how does the composite z-score read?
A: Its composite z-score is -0.158.

Q: With `CC(=O)OC[C@H]1O[C@H](CCON=C(C)CCC(=O)OC[C@H]2O[C@H](C#Cc3ccccc3)C=C[C@@H]2Oc2ccc(C)cc2)C=C[C@@H]1OC(C)=O` as the molecule, how does the composite z-score read?
A: Its composite z-score is -0.423.

Q: Which composite z-score does the source give for `CN(C)C(=O)[C@@]1(Cc2ccccc2)N=C(c2ccc(OCCCO)cc2)O[C@H]1c1ccccc1CN=[N+]=[N-]` here?
A: Its composite z-score is -0.18.

Q: With `C=CCC(OC(C)=O)[C@@H]1[C@@H](N(Cc2cc3ccccc3o2)C(=O)Cc2ccc(F)cc2)c2cc(OCCCO)ccc2N1C(=O)Cc1ccc(OC)cc1` (stereo not given in full) as the molecule, how does the composite z-score read?
A: The composite z-score was 0.0234.

Q: With `COc1ccc(O[C@H]2C=C[C@@H](c3ccccc3)O[C@@H]2COC(=O)CCC(C)=NO[C@H](C)c2cn([C@@H]3COC[C@H]3O)nn2)cc1` as the molecule, how does the composite z-score read?
A: The composite z-score was -0.185.

Q: Which composite z-score does the source give for `O=C(NN=C1C[C@@H](O)[C@@H](O)[C@@H]2[C@@H]3C(=O)N(c4cccc(Oc5ccccc5)c4)C(=O)[C@@H]3CC[C@H]12)OCc1ccccc1` here?
A: The composite z-score was 0.116.

Q: With `C=CCOC(=O)[C@H]1[C@@H]2C(=O)O[C@@H](c3ccccc3)[C@@H](c3ccccc3)N2[C@@H](c2ccc(OCCOC(=O)[C@H]3C[C@H]4C(=O)N[C@@H](Cc5ccccc5)C(=O)N4[C@H]3c3ccc(O)cc3)cc2)[C@]12C(=O)Nc1ccccc12` as the molecule, how does the composite z-score read?
A: Its composite z-score is -0.112.

Q: Which composite z-score does the source give for `COCCCNC(=O)[C@@]1(Sc2ccc(C)cc2)CC(=O)N(Cc2ccccc2)[C@@H]1c1ccc(CO)cc1I` here?
A: Its composite z-score is -0.176.

Q: Which composite z-score does the source give for `CCCCCN1CC=CC23O[C@@H]4C=CCOC(=O)[C@@H]4[C@H]2C(=O)N(C(CO)C(C)C)[C@@H]3C1=O` (stereo not given in full) here?
A: Its composite z-score is -0.254.

Q: Which composite z-score does the source give for `CO[C@@H]1COC(=O)CC=C[C@@H](C)[C@@H]2C=C[C@@H](O)[C@@H](COC(=O)CC=C[C@H]1C)O2` here?
A: The composite z-score was -0.444.

Q: For `CO[C@@H]1COC(=O)[C@H](C)NC(=O)[C@@H](C)COC(=O)CCC[C@H]1C`, which composite z-score is on record?
A: The composite z-score was -0.169.

Q: Which composite z-score does the source give for `COC(=O)[C@@]1(Cc2ccc(OC)cc2)[C@H]2c3cc(C(=O)N4CCCC4)n(Cc4cc(F)c(F)c(F)c4)c3C[C@H]2CN1C(=O)c1ccccc1` here?
A: Its composite z-score is 1.07.

Q: With `CC(C)=NOCc1cccc(-c2cc(-c3ccccc3)no2)c1` as the molecule, how does the composite z-score read?
A: Its composite z-score is -0.161.

Q: For `CC(C)=NOCc1ccc(-c2cc(-c3ccccc3)no2)cc1`, which composite z-score is on record?
A: Its composite z-score is -0.139.

Q: For `Cn1cccc1C(O)C1C=CC2C(=O)NC(=O)C2N1Nc1ccccn1` (stereo not given), which composite z-score is on record?
A: The composite z-score was -0.0446.
